In PubChem BioAssay AID686978 (National Center for Advancing Translational Sciences (NCATS), 2013):
In all, about 420,000 compounds went through this assay and about 64,000 (15%) were called active. Inconclusive results (about 27%) are left out. A selection follows. A number with no mark means an inactive call. Calls follow the shape of the dose curve; as a rule, active = well fitted inhibition curve with a large enough effect; inconclusive = small, poorly fitted or top-dose-only effect; inactive = flat fitted curve, though single readings scatter.

assay: qHTS for Inhibitors of human tyrosyl-DNA phosphodiesterase 1 (TDP1): qHTS in cells in absence of CPT; settings: DT40 Tdp1-/- hTDP1 cells, no CPT, ATP luminescence, 48 h; activity change, negative = growth inhibition: at 46.2 µM (top of the series); also: nearly all actives have a fitted effect of over 55% in size
Outline: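 Seeded 400 DT40-hTDP1 cells/well (vehicle DMSO, no 20 nM CPT); pinned compounds; ≥48 hr at 37 °C; CellTiter-Glo luminescence as viability measure.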
% is scaled to controls: 0 for no effect and ±100 for the full control effect; potency is read from the fitted curve at half-maximal effect.

| Compound | activity change, negative = growth inhibition | Potency |
| --- | --- | --- |
| Cc1cc(C)c(C(=O)CSc2nc(C)cc(=O)[nH]2)c(C)c1 | -5.13% |  |
| O=C(NCc1nnc(SCC(=O)N2CCCc3ccccc32)o1)c1ccccc1F | 2.14% |  |
| Cc1ccc(C)c(-n2ccnc2SCC(N)=O)c1 | -0.269% |  |
| COc1cc(CCN=Cc2ccccc2O)c([N+](=O)[O-])cc1OC | 4.05% |  |
| CCOC(=O)c1c(NC(=O)C2(C)Cc3ccccc3C(=O)O2)sc2c1CCCC2 (configuration not stated) |  | 16.4 µM (active) |
| COc1cccc2sc(NNC(=O)c3nc4ccccc4s3)nc12 |  | 6.51 µM (active) |
| CCN(CCCNC(=O)c1cc(Nc2ccc(OC)cc2)nc2ccccc12)c1cccc(C)c1 |  | 20.6 µM (active) |
| COc1ccc(-c2cc3ccc(OCc4nn[nH]n4)cc3oc2=O)cc1 | 6.88% |  |
| Cc1cc(=O)cc(C)n1-c1ccc(Cl)c(Cl)c1 | 2.04% |  |
| Cc1nc(Nc2ccccc2F)c2nnn(Cc3ccccc3Cl)c2n1 | -1.73% |  |
| CC(C)OC(=O)c1ccc(NCc2cc(O)ccc2O)cc1Cl |  | 2.59 µM (active) |
| C/C(=N\NC(=O)c1cccnc1)c1ccc(-n2ccnc2)cc1 | -4.41% |  |
| Cc1nn(-c2ccccc2)c(Cl)c1/C=N/NC(=O)c1nn(C)cc1[N+](=O)[O-] | -28.7% |  |
| Cc1ccc(NC(=O)C(=O)NCC(c2cccnc2)N2CCOCC2)cc1 (configuration not stated) | -17.6% |  |
| CN(C)N(C)C(=O)C(O)(c1ccccc1)c1ccccc1 | -0.464% |  |
| CCc1ccc(-c2nc(SCC(=O)NC3CCCC3)n[nH]2)cc1 |  | 23.1 µM (active) |
| COC(=O)Cc1c(C)c2ccc(OCC(=O)NCc3ccc4c(c3)OCO4)cc2oc1=O | -22.1% |  |
| CC(=O)Nc1ccn(Cc2c(F)cccc2Cl)n1 | -21.4% |  |
| Cc1cc2c(=O)n(CC(=O)NCC(=O)Nc3ccc(C(C)C)cc3)cnc2s1 | 11.4% |  |
| CCc1nn(CCCC(=O)NCc2ccccc2OC)c(=O)c2cc3occc3n12 | -8.88% |  |
| O=C(Nc1ccc(C(=O)OCc2cc(=O)n3nc(C4CC4)sc3n2)cc1)c1ccc(F)cc1 | -25.5% |  |
| COC(=O)c1c(C)cc(O)c(C)c1O | -27.8% |  |
| O=C(COC(=O)C1CCCCC1)Nc1ccc([N+](=O)[O-])cc1 | -8.96% |  |
| COc1ccc(Br)cc1CN(C)CC(=O)Nc1cc([N+](=O)[O-])ccc1OC |  | 16.4 µM (active) |
| CCn1cc(S(=O)(=O)c2cccc(C)c2)c(=O)c2cc(F)c(N3CCN(C)CC3)cc21 | 6.93% |  |
| CCSc1nnc(SCC(=O)NNC(=O)c2ccccc2F)s1 | -3.12% |  |

| Compound | activity change, negative = growth inhibition | Potency |
| --- | --- | --- |
| Cn1c(C(=O)Nc2cccc(C(F)(F)F)c2)cc2c(=O)n3ccccc3nc21 |  | 9.2 µM (active) |
| CN(CCO)S(=O)(=O)c1ccc2c(c1)C(=O)c1cc(S(=O)(=O)N(C)CCO)ccc1-2 | -2.04% |  |
| CCc1nnc(NS(=O)(=O)c2ccc(NC(=O)c3cccc(OC(F)(F)C(F)F)c3)cc2)s1 | -8.34% |  |
| CC(=O)C[C@@H]1OC[C@H](C)N1S(=O)(=O)c1ccc(C)cc1 | 1.6% |  |
| CC(=O)Cc1nsc(NC(=O)c2ccc(COc3ccc(C)cc3)o2)n1 | 1.76% |  |
| C=CCc1c(C)nc2cc(-c3ccccc3)[nH]n2c1=O | -19.6% |  |
| CC(C)NC(=S)Nc1cccc2cnccc12 | 2.15% |  |
| Cc1nn(CC(=O)N/N=C/c2ccc(F)cc2)c(C)c1[N+](=O)[O-] | 4.7% |  |
| N#CC1(NC(=O)COC(=O)CCN=C2NS(=O)(=O)c3ccccc32)CCCCC1 | -0.411% |  |
| CC1CCCN(Cc2c(O)ccc3c(=O)c(Oc4ccc(C(C)(C)C)cc4)c(C(F)(F)F)oc23)C1 (configuration not stated) | -17.9% |  |
| CCCc1c(C)nc2c(Br)cccc2c1Cl | -2.83% |  |
| Cc1cccc(C)c1OC(=O)CSc1nnc(-c2ccccc2)o1 | -24% |  |
| O=C(c1ccccc1)c1ccc(OCC(O)CN2CCCC2)cc1 (configuration not stated) | -13% |  |
| CC1C/C(=N/NC(=O)c2cccs2)CC(C)(C)C1 (configuration not stated) | 2.47% |  |
| Cc1cnc(C(=O)Oc2cccc(Cl)c2Cl)cn1 | 2.48% |  |
| CC1CC(C)CN(C(=O)CSc2nnc(CSc3ncccn3)n2C)C1 (configuration not stated) | -7.34% |  |
| CCC(C)NC(=O)/C=C/c1ccc(S(=O)(=O)NCc2ccco2)cc1 (configuration not stated) | -2.93% |  |
| C=CC[C@H](CC(=O)N(CCO)Cc1ccccc1)C(=O)N[C@@H](COC(=O)[C@@H](CC=C)Cc1ccc(F)cc1)Cc1ccccc1 |  | 20.6 µM (active) |
| CCN(CC)c1ccc(C(=O)c2cnc(/N=C/N(C)C)s2)cc1 | 1.44% |  |
| CCOC(=O)CSc1nnc(CNC(=O)c2cccs2)n1-c1ccccc1 | 3.51% |  |
| CC(=O)Nc1ccc(N2C(=O)C3C4CC(=O)C(c5ccccc54)C3C2=O)cc1 (configuration not stated) | -3.56% |  |
| COc1ccc(NC(=S)N2CCc3cc(OC)c(OC)cc3C2)cc1 | -5.78% |  |
| CN(C)CCCN1C(=O)CSC1c1ccc([N+](=O)[O-])cc1 (configuration not stated) | -10.4% |  |
| CCOC(=O)c1c(S(=O)(=O)N2CCCC(C(=O)NCc3cccc(C)c3)C2)c(C)n(C)c1C (configuration not stated) | -4.19% |  |
| O=C(Nc1ccccc1Cl)N1CCC(CN2CCCC2)CC1 | -0.183% |  |
| Cc1cc(C)n(S(=O)(=O)c2cccc([N+](=O)[O-])c2)n1 | -14.9% |  |

| Compound | activity change, negative = growth inhibition | Potency |
| --- | --- | --- |
| S=c1[nH]nc(-c2ccco2)n1/N=C/c1ccc(Br)s1 | -0.549% |  |
| C/C=C/C=C/C(=O)OCC(=O)Nc1ccc(Cl)cc1 | -27.7% |  |
| O=C(NCCO)c1cccc(-c2cccc3nccn23)c1 | -0.655% |  |
| CCN1CCN(C(=O)C2(NC(=O)Nc3cccc(F)c3)CCCCC2)CC1 | -18.3% |  |
| O=C(COc1ccc2ccc(=O)oc2c1)NCC(O)c1ccccc1 (configuration not stated) | 17.9% |  |
| CCN(CC(=O)NCc1cccs1)S(=O)(=O)c1ccc(NC(C)=O)cc1 | -24.5% |  |
| Oc1c(Br)cccc1/C=N/Nc1c(F)c(F)c(F)c(F)c1F |  | 20.6 µM (active) |
| COc1ccc(CC(=O)Nc2sc(Cc3ccccc3)c(C)c2C(N)=O)cc1 | -17.9% |  |
| CCCCNC(=O)C(=O)c1ccccc1NC(C)=O | -1.06% |  |
| O=C(O)c1ccc(NN=CC2=C(N3CCOCC3)/C(=C/c3ccccc3)CC2)cc1 |  | 3.26 µM (active) |
| Cc1c(Br)c([N+](=O)[O-])nn1CC(=O)N1CCN(Cc2ccccc2)CC1 | 2.31% |  |
| Cc1cc(NC(=O)Nc2c[nH]c(=O)[nH]c2=O)ccc1Br | 6.32% |  |
| COc1ccccc1CCC(=O)NNC(=O)c1ccncc1 | 4.68% |  |
| C=CCn1c2c(c3ccccc31)CCC2 | -24.3% |  |
| CSc1nccc(NC(=O)c2ccc(C(C)(C)C)cc2)n1 |  | 7.31 µM (active) |
| C=CCOc1ccc(/C=C/C(=O)OCC(=O)NC2CCCCCC2)cc1 | -3.43% |  |
| Oc1ccccc1CN1CCN(C(c2ccccc2)c2ccccc2)CC1 |  | 16.4 µM (active) |
| O=C(NC1CCC(O)CC1)c1ccc(S(=O)(=O)NCc2ccco2)cc1 (configuration not stated) | -15.6% |  |
| CCCn1cc(SCC(N)=O)c2ccccc21 | 12.8% |  |
| CC(C)CNC(=S)NNC(=O)c1nn(C)cc1Cl | -16.3% |  |
| CC(=O)C1(C)N(O)C(C)(C)C(c2cccs2)=[N+]1[O-] (configuration not stated) | 1.43% |  |
| C=CCOCCN(C)C1=NS(=O)(=O)c2ccccc21 | -11.1% |  |
| O=C(c1ccc(OC2CCN(Cc3ccccn3)CC2)cc1)N1CCCCCC1 | -20% |  |
| COc1ccc(CCNC(=O)COC(=O)c2cc(=O)c3ccccc3o2)cc1 | 12% |  |
| COc1cccc(C2Nc3cccc4cccc(c34)N2)c1 | -16.5% |  |
| Cc1ccc(S(=O)(=O)N(C)c2ccc(OCC(=O)OCc3ccc(C#N)cc3)cc2)cc1 | -1.54% |  |

| Compound | activity change, negative = growth inhibition | Potency |
| --- | --- | --- |
| CCn1nnc(NC(=O)c2c(OC)cccc2OC)n1 | -3.98% |  |
| CCc1[nH]nc(C(=O)N2CCCC(CNS(=O)(=O)c3cccs3)C2)c1C (configuration not stated) | -1.36% |  |
| O=C(NCCCN1CCOCC1)c1cnn2c(-c3ccccc3)cc(-c3ccccc3)nc12 |  | 20.6 µM (active) |
| CC(C)(C)c1ccc(CN2C(=O)c3ccccc3S2(=O)=O)cc1 |  | 20.6 µM (active) |
| O=C1C2C3C=CC(C3)C2C(=O)N1c1ccc(S(=O)(=O)Nc2nccs2)cc1 (configuration not stated) | -7.53% |  |
| CCCC(O)(c1ccc(OC)cc1)C(CN(C)C)c1ccccc1 (configuration not stated) | -8.8% |  |
| COCCn1c(=O)c(-c2ccc(OC)cc2)nc2cnc(Oc3cccc(Cl)c3)nc21 | -9.79% |  |
| C=CCN1CN(S(=O)(=O)c2ccc(OC)cc2)c2nc3ccccc3nc21 | 11.2% |  |
| CCn1cc(C(=O)N2CCN(c3cc(C)ccc3C)CC2)c(=O)c2cc(S(=O)(=O)N(C)C3CCCCC3)ccc21 |  | 18.4 µM (active) |
| CS(=O)(=O)N1CCc2nc(-c3ccccc3)sc2C1 | 2.11% |  |
| Cn1c(SCC(=O)OC2CCCCC2)nnc1-c1ccc(S(=O)(=O)N2CCCC2)cc1 | -9.11% |  |
| O=C(Oc1ccccc1Cl)c1ccc(N2CCOCC2)c([N+](=O)[O-])c1 | -15.9% |  |
| Cc1ccc(OCCSc2nc(-c3cccs3)nc3cc(=O)[nH]n23)cc1Cl |  | 29.1 µM (active) |
| COc1ccc(OC)c(-n2nnc(-c3nc(-c4cc(OC)c(OC)c(OC)c4)no3)c2C)c1 | -28.3% |  |
| CCOC(=O)C1=C(C)NC(C)=C(C(=O)OCC)C1C1=COCCO1 | -26% |  |
| O=C(c1cc2ccccc2o1)N1CCN(c2cccc(C(F)(F)F)c2)CC1 | -21.2% |  |
| CC(=O)c1cccc(NC(=O)c2nc(-c3ccccc3)n(-c3cccc(C)c3)n2)c1 |  | 10.3 µM (active) |
| OC(c1nc2ccccc2[nH]1)C(O)C(O)C(O)c1nc2ccccc2[nH]1 (configuration not stated) | 0.49% |  |
| CCCc1nc2scc(-c3ccc(C)cc3)c2c(=O)n1N |  | 18.4 µM (active) |
| COc1cc(C(=O)N2CCN(C/C=C/c3ccccc3)CC2)cc(OC)c1C |  | 29.1 µM (active) |
| COc1ccc(S(=O)(=O)n2cnc3ccccc32)c(C)c1 |  | 10.3 µM (active) |
| COc1ccc(CC(=O)OC(C)C(=O)Nc2ccc(S(N)(=O)=O)cc2)cc1 (configuration not stated) | -14.9% |  |
| Cc1ccc2nc(COc3ccc(NC(=O)COc4ccccc4F)cc3)cc(=O)n2c1 | 2.2% |  |
| O=C(Nc1ccccc1)OCc1cn(-c2ccc(Cl)cc2)nn1 | -27.2% |  |
